Hits are enriched below; roughly 5.9% of the tested compounds scored in any of these assays.
AHR act – human AHR activation | P35869 | AID 2796 | activation, % at 5 µM | AHR-responsive luciferase reporter cells, luminescence | actives 2.5% (n = 320,000); in the data active means activation above about 47%
Target sequence (P35869 whole entry, looked up): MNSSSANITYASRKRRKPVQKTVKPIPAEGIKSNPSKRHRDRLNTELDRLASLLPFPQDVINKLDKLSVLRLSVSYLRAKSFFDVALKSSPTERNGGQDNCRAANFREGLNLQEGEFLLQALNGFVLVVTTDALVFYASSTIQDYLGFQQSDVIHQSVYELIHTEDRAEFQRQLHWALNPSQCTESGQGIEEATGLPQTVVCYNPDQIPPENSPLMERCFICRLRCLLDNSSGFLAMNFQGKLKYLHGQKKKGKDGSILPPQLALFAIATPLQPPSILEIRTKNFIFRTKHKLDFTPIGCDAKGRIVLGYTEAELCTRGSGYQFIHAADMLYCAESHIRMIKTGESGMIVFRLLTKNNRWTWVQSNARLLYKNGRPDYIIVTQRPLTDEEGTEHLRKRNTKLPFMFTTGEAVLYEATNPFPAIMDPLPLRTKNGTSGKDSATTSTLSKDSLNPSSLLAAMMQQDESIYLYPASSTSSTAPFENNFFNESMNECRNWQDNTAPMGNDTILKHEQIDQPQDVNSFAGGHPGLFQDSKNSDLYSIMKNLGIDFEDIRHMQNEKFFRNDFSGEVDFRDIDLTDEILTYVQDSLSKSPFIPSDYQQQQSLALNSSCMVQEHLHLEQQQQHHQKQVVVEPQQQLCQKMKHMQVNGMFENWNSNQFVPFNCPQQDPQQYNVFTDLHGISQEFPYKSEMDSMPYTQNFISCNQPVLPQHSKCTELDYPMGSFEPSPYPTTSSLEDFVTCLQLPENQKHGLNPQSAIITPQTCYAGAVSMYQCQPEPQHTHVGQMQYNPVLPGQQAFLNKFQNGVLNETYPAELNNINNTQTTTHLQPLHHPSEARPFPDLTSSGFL
HSF1 activator – increases HSF-1 driven luciferase reporter signal; NIH3T3-HGL HSF-1 luciferase reporter, MG132, 8 h; 100% = twice DMSO control signal; activation, % at 9 µM; actives 1.7% (n = 300,000); AID 504408;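 active means mean replicate activation of at least 50% with a set share of replicates each reaching 50%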
NR0B1 inh – inhibitors of human orphan nuclear receptor DAX1 (NR0B1) | P51843 | HEK293 Gal4-DAX1 luciferase reporter, luminescence | inhibition, % at 6.75 µM | actives 0.99% (n = 340,000) | AID 504766;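 active means inhibition above the mean over all tested compounds plus 3 SD, cut at about 4.2% in these data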;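 further: inhibition shows as a rise in luminescence from relieved DAX1 repression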
HSF1 inh – HSF1 inhibition; actives 0.77% (n = 300,000); activity change, negative = inhibition, % at 7.5 µM (by protocol); NIH3T3-HGL HSE-luciferase, MG132-induced, luminescence 8 h; stronger effect = lower value; AID 2098;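 active means more than half of replicate wells show activity change below -50%, luminescence cut by over half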;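 further: luciferase reports HSF-1 transcriptional activity via heat shock element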
FXN GAA850 act – activators of GAA850 frataxin (FXN) promoter | HEK293 lucGAA850 FXN promoter luciferase reporter, 24 h; percent of 10 µM SAHA response | actives 0.56% (n = 360,000) | activation, % at 6 µM;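 active means activation above the average of all compounds screened plus 3 SD, cutoff fixed separately per campaign, cut at about 7.5% in these data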
HSP90 refold inh – HSP90 refolding inhibition in rabbit reticulocyte lysate | inhibition, % at 5.6 µM | actives 0.91% (n = 290,000) | AID 1789 | luciferase refolding luminescence, 3 h;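 active means inhibition above the screen-wide mean plus 3 SD, computed separately per campaign, cut at about 16% in these data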;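 further: inhibitors lower the luminescence because luciferase stays unfolded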
Hits are given with their value; 0 = inactive; ? = inconclusive; - = no result shown.

SMILES	AHR act	HSF1 activator	NR0B1 inh	HSF1 inh	FXN GAA850 act	HSP90 refold inh
CCn1c(SCC(=O)NCC2CCCO2)nnc1-c1ccc(Cl)cc1 (stereo not given)	0	0	0	0	0	0
COC(=O)c1cc(=O)c2c([N+](=O)[O-])ccc(OC)c2o1	0	0	4.6	0	0	0
CCC(=O)c1cn([C@H](CCC(OC)OC)CC(=O)OC(C)(C)C)cc1CC	0	0	0	0	0	-
N#CC1=C(N)NC(SCC(=O)Nc2ccccc2)=C(C#N)C12CCCCC2	0	71	0	0	0	0
COc1cc(/C=C/C(=O)N2CCC=CC2=O)cc(OC)c1OC	0	-	0	-	0	-
CC1(C)CC(=O)C2=C(C1)c1c(ccc3ccccc13)NC2c1ccc(C(=O)O)cc1 (stereo not given)	0	0	0	0	0	0
O=C(N1CCN(c2cccc(Cl)c2)CC1)C1(c2cccs2)CCOCC1	0	0	0	0	0	0
O=C(CN1CCCCC1)N1c2ccccc2Oc2ccccc21	0	0	0	0	0	0
COc1ccc(-c2csc(-c3cc4ccccc4oc3=N)n2)cc1	49.9	0	0	0	0	0
Nc1c(C(=O)O)cnc2c(-c3ccc(Cl)cc3)cnn12	98	?	0	0	0	0
CC(=O)c1ccc(N=Nc2ccc(N(C)C)cc2)cc1	0	0	0	0	0	0
CN(NC1OC(=O)c2ccccc21)c1ncc(Cl)cc1C(F)(F)F (stereo not given)	0	66.3	-	0	0	0
Cn1cc(Cl)c(C(=O)Nc2nc3ccc(Cl)cc3s2)n1	0	57	0	0	0	0
Fc1ccc(-c2nc3n(n2)Cc2ccccc2-3)cc1	61	-	0	-	0	0
Cc1ccc(/C=C/C(=O)c2ccccc(=O)c2O)cc1C	0	76	0	0	0	0
Cc1ccc2c(c1)c1c(n2CCc2ccc(C)nc2)CCN(C)C1	0	-	0	-	0	-
COCCNC(=O)C1CCCN(C(=O)c2ccc(C(F)(F)F)nc2C)CC1 (stereo not given)	-	-	-	-	0	-
CC1(C)CC(=O)C(C=Nc2ccc(C(=O)c3ccccc3)cc2N=CC2=C(O)CC(C)(C)CC2=O)=C(O)C1	0	?	0	0	0	0
FC(F)(F)c1cnc(COc2cc(Cl)cc(Cl)c2)c(Cl)c1	0	0	5.8	0	0	0
O=C(c1ccco1)N1CCN(C(=S)NC2CC3CCC2C3)CC1 (stereo not given)	0	0	0	0	0	0
Cc1ccc[n+](CC(=O)Nc2ccc([N+](=O)[O-])cc2Cl)c1	0	66.6	0	0	0	0
CCCCOc1ccc(/C=C/C(=O)OCC(=O)c2c(N)n(C)c(=O)n(C)c2=O)cc1OCC	0	0	0	0	0	0
COCCn1c(SCc2ccc(Cl)cc2)nc2c1c(=O)[nH]c(=O)n2C	0	58.2	0	0	0	-
Cc1ccc(NC(=S)N/N=C2\CC(C)(C)Oc3ccc(O)cc32)cc1	70	0	0	0	0	0
COc1ccc(OC)c(-c2cc(C(=O)N/N=C/c3cc(OC)c(OC)cc3OC)c3ccccc3n2)c1	0	0	0	-68.8	0	-
SMILES	AHR act	HSF1 activator	NR0B1 inh	HSF1 inh	FXN GAA850 act	HSP90 refold inh
Cc1sc2nc(SCC(=O)N3CCCCC3)[nH]c(=O)c2c1C	0	0	0	0	0	0
COc1cc(/C=C/C(=O)OC(C)C(=O)Nc2c(C)n(C)n(-c3ccccc3)c2=O)ccc1OCC#N (stereo not given)	0	0	0	0	0	0
CCOc1ccc(N(CC(=O)N/N=C/c2ccccn2)S(=O)(=O)c2ccc(Cl)cc2)cc1	-	-	0	-	0	0
COc1ccc(C(=O)OCCN=C2NS(=O)(=O)c3ccccc32)cc1OC	0	52	0	0	0	0
CCOc1ccc2nc(SCC3CC3(Cl)Cl)[nH]c2c1 (stereo not given)	0	0	5.1	0	0	0
COc1ccc(CCNC(=O)c2cccc([N+](=O)[O-])c2)cc1OC	0	0	0	-87	0	-
C/C(=N\N1C(=O)c2ccccc2NC1c1ccccc1)c1ccccc1O (stereo not given)	0	0	0	0	0	0
O=C(OCc1ccccc1)N1CCc2ccccc21	0	0	4.5	0	0	0
CCN1C(=O)/C(=C/N2CC(C)CC(C)C2)SC1=S (stereo not given)	0	0	0	0	0	0
CCOC(=O)C(NS(=O)(=O)c1ccc(Br)cc1)C(C)C (stereo not given)	0	55.1	0	0	0	0
